Results filed as inconclusive are left out. A number with no mark means an inactive call. Calls of active or inactive are those of the source. Calls come from the whole dose curve; as a rule, active = well fitted curve in the direction sought with a large enough effect; inconclusive = small, poorly fitted or top-dose-only effect, or another doubt; inactive = no such curve, though single readings can be large; an effect the other way counts as inactive or inconclusive.

One assay can be described thus: Counterscreen qHTS for small molecule stabilizers of the endoplasmic reticulum resident proteome: GLuc-NoTag assay (AID 1508627).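 Note: 0% = thapsigargin alone and -100% = DMSO vehicle control.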 The settings on record: Gaussia luciferase NoTag secretion counterscreen, luminescence, thapsigargin 100 nM for final 4 h; series mostly up to 76.4 µM. Summed up: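 SH-SY5Y cells stably expressing constitutively secreted GLuc without SERCaMP tag, exposed to compound for 19 hr, then to 100 nM thapsigargin for 4 hr at 37C. Medium luciferase was read by coelenterazine luminescence without lysis.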
(In general: Counterscreens check selectivity or assay interference.)
For the compound `COc1ccc(-c2nc3cnc(N4CCNCC4)nc3n(-c3ccccc3)c2=O)cc1`, the Potency entry is “inactive”.
In the case of `O=C(c1ccco1)N1CCC[C@@]2(CCN(c3ccncc3)C2)C1`, the Potency result was “inactive”.
Regarding `COc1cccc(CN2CCN(C(=O)c3ccc(-c4ccccc4)cc3)CC2)c1OC`, the Potency result was “inactive”.
The same measure, in the same setting: to `COc1ccc(Oc2ncc3nc(-c4ccccc4)c(=O)n(C4CC4)c3n2)cc1` belongs “inactive”.

A further assay in a line: Confirmatory qHTS for small molecule stabilizers of the endoplasmic reticulum resident proteome: Secreted ER Calcium Modulated Protein (SERCaMP) assay (AID 1508628). Note: nearly all actives have a fitted effect of over 40% in size. Note: potency is the fitted concentration of half-maximal effect. The settings on record: SERCaMP secreted luciferase ER calcium/proteostasis reporter; series mostly up to 76.3 µM. A digest of the protocol: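 SH-SY5Y cells stably expressing GLuc-SERCaMP, treated 16 h with compound (primary 1.53, 7.67, 38.3 uM; confirmation 11 concentrations, up to 76.6 uM), then 100 nM thapsigargin for 4 h. Secreted Gaussia luciferase in medium read by coelenterazine luminescence.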
For orientation: Quantitative high-throughput screening tests each substance at several concentrations.
Consider `O=c1c(-c2ccccc2)nc2cnc(N3CCNCC3)nc2n1-c1ccccc1`, for which the Potency result was “inactive”.
For `Cc1ccccc1-c1nccc(Nc2ccc(F)cc2)n1`, the Potency result is “inactive”.
Turning to `COCCn1c(=O)c(-c2ccc(Cl)cc2)nc2cnc(OC)nc21`, the Potency result is “inactive”.
On the same count and under the same terms, to `Cc1nc2cnc(N3CCNCC3)nc2n(CCc2ccccc2)c1=O` belongs 31.6 µM (active).
For `CN1CCN(c2ncnc3ccc(-c4ccccc4C#N)cc23)CC1`, the Potency result was “inactive”.
In the case of `CN1CCN(c2ncc3nc(CCc4ccccc4)c(=O)n(Cc4ccc(F)cc4)c3n2)CC1`, the Potency was 25.1 µM (active).
As for `N#CCCn1c(=O)c(-c2ccc(Cl)cc2)nc2cnc(OCc3ccccc3)nc21`, the Potency result is “inactive”.
On the same count and under the same terms, then `O=c1cnc2cnc(N3CCNCC3)nc2n1Cc1cccs1`, with 31.6 µM (active); and `COc1ccc(CNc2ncnc3ccc(-c4ccccc4OC)cc23)c(OC)c1`, with 22.4 µM (active); and `Clc1ccccc1-c1nc(N2CCNCC2)c2ccccc2n1`, with 12.6 µM (active).
Still for that read-out and setting: then `O=c1c(-c2cccs2)nc2cnc(N3CCNCC3)nc2n1CCc1ccccc1`, with “inactive”; and `COc1cccc(Cn2c(=O)c(C)nc3cnc(N4CCNCC4)nc32)c1`, with 35.5 µM (active); and `CN1CCN(c2ncc3nc(-c4cc(F)cc(F)c4)c(=O)n(-c4ccccc4)c3n2)CC1`, with “inactive”.
Turning to `O=c1c(-c2ccc(Cl)cc2)nc2cnc(Oc3ccccc3)nc2n1C1CC1`, the Potency was 35.5 µM (active).
The same measure, in the same setting: to `COc1cccc(-c2nc(N3CCN(C)CC3)c3ccccc3n2)c1` belongs 20 µM (active); to `CN1CCN(c2ncc3nc(-c4ccccc4)c(=O)n(-c4ccccc4)c3n2)CC1`, 25.1 µM (active).
With `O=C(c1cc(C(F)(F)F)cc(C(F)(F)F)c1)N1CCC2(CC1)CCN(c1ccncc1)CC2`, the Potency result is “inactive”.
On the same count and under the same terms, to `Cc1noc(C)c1-c1nc(N2CCNCC2)c2ccccc2n1` belongs 14.1 µM (active); to `COCCn1c(=O)c(-c2ccc(OC)cc2)nc2cnc(N3CCNCC3)nc21`, “inactive”.
For `Cc1ccccc1-c1nc(N2CCN(C)CC2)c2ccccc2n1`, the Potency is 20 µM (active).
Regarding `COc1ccc(-c2nc3cnc(N4CCNCC4)nc3n(-c3ccccc3)c2=O)cc1`, the Potency entry was “inactive”.
Regarding `O=C(c1ccco1)N1CCC[C@@]2(CCN(c3ccncc3)C2)C1`, the Potency is 28.2 µM (active).

The next assay in a line: Cell Viability qHTS for small molecule stabilizers of the endoplasmic reticulum resident proteome (AID 1508629).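 Note: human SH-SY5Y neuroblastoma cells carrying the GLuc-SERCaMP reporter; compound exposure about 46 h in total before the viability read; % is set by controls: 0 for no effect and ±100 for the full control effect.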 Conditions: cell viability counter-screen, 100 nM thapsigargin for final 4 h.
In the case of `CN1CCN(c2ncncc2-c2ccccc2C(F)(F)F)CC1`, the max response is 18.7%.
Same read-out and setting: then `CN(C)c1nccc(N(Cc2ccccc2)Cc2ccccc2)c1C#N`, with -2.77%; and `CCCCCCCCCCCCc1ccccc1O`, with 11.8%; and `COc1ccc(Oc2ncc3nc(-c4cccs4)c(=O)n(CCC#N)c3n2)cc1`, with 18.3%.
In the case of `COc1ccc(Oc2ncc3nc(CCc4ccccc4)c(=O)n(C[C@H]4CCCO4)c3n2)cc1`, the max response was 6.27%.
For the compound `COCCn1c(=O)c(CCc2ccccc2)nc2cnc(N3CCN(C)CC3)nc21`, the max response was 0.276%.
Turning to `COCCn1c(=O)c(-c2cn(C)c3ccccc23)nc2cnc(N3CCNCC3)nc21`, the max response was -7.1%.
As to `COc1ccc(-n2c(=O)cnc3cnc(N4CCNCC4)nc32)cc1`, the max response is 4.18%.
The same measure, in the same setting: then `CN(C)c1ccc(-c2nccc(NCCN3CCOCC3)n2)cc1`, with 10.1%.
Same read-out and setting: then `O=C(c1cc(C(F)(F)F)cc(C(F)(F)F)c1)N1CCC2(CC1)CCN(c1ccccn1)CC2`, with 25.1%.
The same measure, in the same setting: then `O=C(Nc1cccc(F)c1)N1CCCC2(CCNCC2)C1`, with 8.67%; and `COc1ccc(-n2c(=O)c(-c3ccccc3)nc3cnc(N4CCNCC4)nc32)cc1`, with 0.755%.
Consider `Cn1c(=O)c(CCc2ccccc2)nc2cnc(OCc3ccccc3)nc21`, for which the max response was -14.7%.
The same measure, in the same setting: then `COc1cccc(CN2CCN(C(=O)c3ccc(-c4ccccc4)cc3)CC2)c1OC`, with 10.7%; and `COc1ccc(Oc2ncc3nc(-c4ccccc4)c(=O)n(C4CC4)c3n2)cc1`, with 12.6%.
